The values below come from ChEMBL document CHEMBL1961873, “Compounds: GSK PKIS; Assays: Nanosyn kinase panel” (2012).

Assay [1] concerns the target 5'-AMP-activated protein kinase catalytic subunit alpha-2 (Homo sapiens) (UniProt P54646). The note with it: at 1 µM.
Assay [2] deals with T1, NUAK family SNF1-like kinase 1 (Homo sapiens) (UniProt O60285).
T1 sequence (whole entry): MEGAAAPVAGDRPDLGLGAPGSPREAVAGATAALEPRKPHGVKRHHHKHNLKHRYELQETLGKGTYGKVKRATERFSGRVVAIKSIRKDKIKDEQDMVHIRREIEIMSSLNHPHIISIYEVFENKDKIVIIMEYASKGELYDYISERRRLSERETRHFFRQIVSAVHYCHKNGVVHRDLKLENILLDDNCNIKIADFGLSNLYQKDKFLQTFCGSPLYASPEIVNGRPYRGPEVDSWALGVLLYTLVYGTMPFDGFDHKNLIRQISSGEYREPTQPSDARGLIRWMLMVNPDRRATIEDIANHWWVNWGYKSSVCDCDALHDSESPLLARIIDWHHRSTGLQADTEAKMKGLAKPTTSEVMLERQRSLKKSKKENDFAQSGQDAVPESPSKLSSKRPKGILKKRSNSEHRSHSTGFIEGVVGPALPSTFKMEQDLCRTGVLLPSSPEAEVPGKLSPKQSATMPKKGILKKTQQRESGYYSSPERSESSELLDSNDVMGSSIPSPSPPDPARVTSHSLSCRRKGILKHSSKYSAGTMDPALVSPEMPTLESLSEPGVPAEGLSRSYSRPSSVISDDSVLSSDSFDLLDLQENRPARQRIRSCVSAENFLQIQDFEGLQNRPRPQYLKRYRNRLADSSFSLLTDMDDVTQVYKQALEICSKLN
Conditions: at 0.1 µM.

Assay [3] has as its target T1, NUAK family SNF1-like kinase 1 (Homo sapiens). The note with it: at 1 µM.
Assay [4] has as its target T2, Serine/threonine-protein kinase BRSK1 (Homo sapiens) (UniProt Q8TDC3).
T2 sequence (whole entry): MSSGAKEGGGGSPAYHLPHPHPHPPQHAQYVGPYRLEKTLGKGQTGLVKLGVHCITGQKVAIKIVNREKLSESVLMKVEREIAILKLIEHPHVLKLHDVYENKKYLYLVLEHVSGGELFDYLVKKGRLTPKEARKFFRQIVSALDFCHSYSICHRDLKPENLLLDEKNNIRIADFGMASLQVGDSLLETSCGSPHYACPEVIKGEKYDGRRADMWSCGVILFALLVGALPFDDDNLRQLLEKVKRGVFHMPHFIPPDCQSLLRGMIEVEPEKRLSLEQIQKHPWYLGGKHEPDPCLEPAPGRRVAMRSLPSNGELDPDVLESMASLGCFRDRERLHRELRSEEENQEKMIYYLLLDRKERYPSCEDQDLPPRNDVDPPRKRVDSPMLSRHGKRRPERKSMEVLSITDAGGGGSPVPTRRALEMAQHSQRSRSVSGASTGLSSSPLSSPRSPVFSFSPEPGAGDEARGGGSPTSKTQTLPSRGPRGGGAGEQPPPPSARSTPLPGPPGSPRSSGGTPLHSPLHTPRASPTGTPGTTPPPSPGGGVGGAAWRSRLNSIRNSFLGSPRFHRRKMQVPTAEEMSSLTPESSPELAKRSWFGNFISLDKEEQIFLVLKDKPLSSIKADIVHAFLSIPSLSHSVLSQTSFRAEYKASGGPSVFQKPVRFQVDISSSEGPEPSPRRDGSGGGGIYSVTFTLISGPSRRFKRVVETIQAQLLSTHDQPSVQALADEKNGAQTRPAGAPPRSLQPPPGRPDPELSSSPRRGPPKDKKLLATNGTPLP
The note with it: at 0.1 µM.

The target in assay [5] is T2, Serine/threonine-protein kinase BRSK1 (Homo sapiens). Conditions: at 1 µM.
Assay [6] addresses T3, Serine/threonine-protein kinase BRSK2 (Homo sapiens) (UniProt Q8IWQ3).
T3 sequence (whole entry): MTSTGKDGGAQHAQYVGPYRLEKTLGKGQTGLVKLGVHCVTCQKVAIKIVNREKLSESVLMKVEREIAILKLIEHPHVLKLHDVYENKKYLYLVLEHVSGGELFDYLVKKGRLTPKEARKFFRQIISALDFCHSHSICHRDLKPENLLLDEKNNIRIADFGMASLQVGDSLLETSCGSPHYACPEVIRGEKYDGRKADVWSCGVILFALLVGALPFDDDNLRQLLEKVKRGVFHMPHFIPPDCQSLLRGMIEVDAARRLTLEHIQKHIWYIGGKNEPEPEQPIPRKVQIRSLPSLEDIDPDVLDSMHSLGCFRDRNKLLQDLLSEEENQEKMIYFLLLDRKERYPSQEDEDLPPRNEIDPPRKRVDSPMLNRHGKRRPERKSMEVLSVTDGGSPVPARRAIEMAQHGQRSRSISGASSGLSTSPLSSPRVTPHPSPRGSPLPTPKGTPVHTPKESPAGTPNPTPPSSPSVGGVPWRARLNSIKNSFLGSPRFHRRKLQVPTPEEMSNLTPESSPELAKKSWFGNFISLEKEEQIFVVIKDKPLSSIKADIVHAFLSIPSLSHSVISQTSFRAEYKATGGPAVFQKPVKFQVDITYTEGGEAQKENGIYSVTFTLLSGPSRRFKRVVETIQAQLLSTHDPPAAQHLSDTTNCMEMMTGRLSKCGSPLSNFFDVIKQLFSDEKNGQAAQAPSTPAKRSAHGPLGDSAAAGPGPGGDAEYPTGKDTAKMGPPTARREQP
The note with it: at 0.1 µM.

In assay [7] the target is T3, Serine/threonine-protein kinase BRSK2 (Homo sapiens). The note with it: at 1 µM.
The target of assay [8] is Calcium/calmodulin-dependent protein kinase type 1D (Homo sapiens) (UniProt Q8IU85). The note with it: at 0.1 µM.
For assay [9] the target is unchanged. Conditions: at 1 µM.
Assay [10] has as its target Calcium/calmodulin-dependent protein kinase type II subunit alpha (Homo sapiens) (UniProt Q9UQM7). The note with it: at 0.1 µM.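 Also: reported values are averages (mean inhibition of CAMK2A).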

Structures are written as SMILES. “And” between values parts separate entries of the source, which are not always exact repeats. Identical values can stand only once.

Calcium/calmodulin-dependent protein kinase type II subunit alpha (Homo sapiens), sequence (Q9UQM7 whole entry): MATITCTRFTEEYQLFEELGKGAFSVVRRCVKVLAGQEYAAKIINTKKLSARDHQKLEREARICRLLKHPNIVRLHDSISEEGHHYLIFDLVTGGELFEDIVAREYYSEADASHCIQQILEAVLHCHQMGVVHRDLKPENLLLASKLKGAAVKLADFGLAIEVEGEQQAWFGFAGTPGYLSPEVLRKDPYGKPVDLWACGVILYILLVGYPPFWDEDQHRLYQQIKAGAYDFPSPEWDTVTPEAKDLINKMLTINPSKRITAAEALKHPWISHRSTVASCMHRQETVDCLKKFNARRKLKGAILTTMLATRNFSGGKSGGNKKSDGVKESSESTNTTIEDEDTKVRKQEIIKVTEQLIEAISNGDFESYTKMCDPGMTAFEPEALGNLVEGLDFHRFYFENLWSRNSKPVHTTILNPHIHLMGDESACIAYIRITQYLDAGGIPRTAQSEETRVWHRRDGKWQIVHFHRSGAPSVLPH
5'-AMP-activated protein kinase catalytic subunit alpha-2 (Homo sapiens), sequence (P54646 whole entry, looked up): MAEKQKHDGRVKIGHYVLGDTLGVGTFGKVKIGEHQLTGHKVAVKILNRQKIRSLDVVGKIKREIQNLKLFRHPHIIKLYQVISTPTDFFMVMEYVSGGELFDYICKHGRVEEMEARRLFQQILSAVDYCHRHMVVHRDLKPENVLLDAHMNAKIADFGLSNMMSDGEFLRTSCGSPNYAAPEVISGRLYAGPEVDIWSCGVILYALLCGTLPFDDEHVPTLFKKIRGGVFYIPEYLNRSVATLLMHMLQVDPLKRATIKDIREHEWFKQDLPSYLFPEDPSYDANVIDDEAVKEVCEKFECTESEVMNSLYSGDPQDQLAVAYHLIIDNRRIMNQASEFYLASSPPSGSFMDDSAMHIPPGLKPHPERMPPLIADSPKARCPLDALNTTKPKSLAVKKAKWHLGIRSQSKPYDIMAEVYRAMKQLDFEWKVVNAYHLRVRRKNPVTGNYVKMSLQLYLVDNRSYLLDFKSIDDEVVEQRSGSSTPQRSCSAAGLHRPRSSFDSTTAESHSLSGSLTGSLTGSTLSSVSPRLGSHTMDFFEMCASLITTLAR
Calcium/calmodulin-dependent protein kinase type 1D (Homo sapiens), sequence (Q8IU85 whole entry, looked up): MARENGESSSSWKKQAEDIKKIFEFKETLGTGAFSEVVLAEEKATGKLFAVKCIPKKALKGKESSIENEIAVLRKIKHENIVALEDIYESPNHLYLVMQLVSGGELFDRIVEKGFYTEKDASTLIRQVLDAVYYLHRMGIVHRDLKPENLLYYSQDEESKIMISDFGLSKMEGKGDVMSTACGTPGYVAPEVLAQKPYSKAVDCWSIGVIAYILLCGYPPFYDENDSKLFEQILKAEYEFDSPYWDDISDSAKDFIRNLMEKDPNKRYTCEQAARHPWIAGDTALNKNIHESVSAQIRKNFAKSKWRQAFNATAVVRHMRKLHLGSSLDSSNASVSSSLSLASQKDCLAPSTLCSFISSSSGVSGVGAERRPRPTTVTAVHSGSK

In general, inhibition refers to the relative decrease from the control value, in per cent. As to `CN1CCN(Cc2ccc(-c3cc4ncnc(Nc5ccc(OCc6cccc(F)c6)c(Cl)c5)c4s3)o2)CC1`, the inhibition was 4.56% and 5.82% in [1]; 0.69% and 0.76% in assay [2]; 4.56% and 2.98% in assay [3]; 0.8% and -0.05% in assay [4]; 2.8% and -0.24% in assay [5]; 2.16% and 1.05% in assay [6]. In addition, the inhibition in assay [7] was 4.75% and 4.26%; in assay [8] it was 0.32% and 0.88%; in assay [9] it was 2.5% and 0.41%; in [10], 0.12% and 4.61%.

On to `CC1=C(C(=O)Nc2ccc3[nH]ncc3c2)C(c2ccc(F)cc2)N=C(c2ccc(C(F)(F)F)nc2)N1` (stereo not given), for which the inhibition in [1] was 4.16%; in assay [2] it was 2.72%; in [3] it was -3.57%; in [4], 1.01%; in assay [5], 3.19%; in assay [6], 0.18%. Besides, the inhibition in assay [7] was determined as 5.63%; in [8], 0.25%; in [9] it was 1.37%; in assay [10] it was 0.55%.

Consider `O=C(O[C@H]1CN[C@H](C#Cc2cc3ncnc(Nc4ccc(OCc5cccc(F)c5)c(Cl)c4)c3s2)C1)N1CCOCC1`, for which the inhibition in assay [1] is 2.14%; in assay [2], 0.4%; in assay [3] it was 0.97%; in [4], -0.35%; in [5], 1.81%; in assay [6] it was 2.06%. Further, the inhibition in assay [7] is 3.32%; in [8], -0.02%; in assay [9], -0.12%; in assay [10], 2.9%.

`COc1cc2c(cc1Nc1nc(Nc3cccc(F)c3C(N)=O)c3cc[nH]c3n1)N(C(=O)CN1CCN(C(C)C)CC1)CC2`: the inhibition is 3.18% in assay [1]; 1.37% in [2]; 5.31% in assay [3]; 2.82% in [4]; -1.3% in assay [5]; -0.84% in [6]. Moreover, the inhibition in assay [7] is -0.2%; in assay [8], 1.29%; in assay [9] it was 7.02%; in [10], 2.3%.

As to `CN(c1ccc(NC(=O)NCCN2CCOCC2)cc1)c1ccnc(Nc2ccc(CS(C)(=O)=O)cc2)n1`, the inhibition in assay [1] was 4.4%; in [2], 8.2%; in assay [3], 41.6%; in assay [4], -2.24%; in assay [5] it was 4.74%; in assay [6], 2.43%. Further, the inhibition in assay [7] was 5.48%; in assay [8] it was -0.41%; in assay [9] it was 0.15%; in [10] it was 1.72%.

On to `COc1ccc(-c2nn3ncccc3c2-c2ccnc(Nc3ccc(F)c(F)c3)n2)cc1`, for which the inhibition in [1] worked out at 6.49%; in [2], 3.92%; in assay [3], 5.51%; in assay [4], 3.95%; in assay [5], 7.79%; in assay [6] it was 5.66%. Also, the inhibition in assay [7] is 7.14%; in [8] it was -0.12%; in [9], 1.91%; in [10], 3.21%.

Consider `COc1cc(N2CCN(C(C)C)CC2)ccc1Nc1nc(Nc2cccc3ncccc23)c2cc[nH]c2n1`, for which the inhibition is 0.77% in [1]; 13.2% in assay [2]; 47.5% in assay [3]; -0.07% in [4]; 0.86% in assay [5]; -0.35% in assay [6]. Moreover, the inhibition in [7] is -0.59%; in assay [8], 1.82%; in [9], 17.8%; in [10], -2.58%.

As to `CS(=O)(=O)CCNCc1ccc(-c2ccc3ncnc(Nc4ccc(OCc5cccc(C(F)(F)F)c5)cc4)c3c2)o1`, the inhibition in [1] is 3.3%; in assay [2], 0.13%; in [3] it was 6.75%; in [4], 4%; in assay [5], 4.04%; in [6], 4.95%. The inhibition in [7] is 9.19%; in [8], -0.93%; in assay [9], 0.88%; in assay [10], 1.38%.

Regarding `Cc1c2ccc(N(C)c3ccnc(Nc4cccc(S(N)(=O)=O)c4)n3)cc2nn1C`, the inhibition came out at 5.34% in [1]; 10.9% in [2]; 46.2% in [3]; 3.47% in assay [4]; 3.4% in [5]; 1.95% in assay [6]. The inhibition amounted to 2.47% in assay [7], 0.58% in assay [8], 2.6% in assay [9] and 3.49% in [10].

Consider `COc1cccc(Nc2nccc(-c3cnn4ncccc34)n2)c1`, for which the inhibition in assay [1] is 7.99%; in [2], 52.8%; in assay [3] it was 71%; in assay [4], 0.63%; in assay [5], 6.67%; in assay [6], 0.75%. For the same compound, the inhibition in assay [7] was 10.4%; in assay [8], -0.48%; in assay [9], 4.71%; in assay [10], 4.77%.

On to `O=C(Nc1n[nH]c2nnc(-c3cccnc3)cc12)C1CC1`, for which the inhibition was 0.41% in assay [1]; 1.34% in [2]; 0.53% in assay [3]; -0.56% in assay [4]; -3.34% in [5]; 0.35% in assay [6]. Moreover, the inhibition in assay [7] is 1.6%; in [8], 0.85%; in [9] it was 0.89%; in [10], -1.44%.

In the case of `O=C(O[C@H]1CN[C@H](C#Cc2cc3ncnc(Nc4ccc5c(cnn5Cc5ccccc5)c4)c3s2)C1)N1CCOCC1`, the inhibition in [1] was 3.11%; in [2] it was 3.37%; in [3], 4.34%; in assay [4], 0.74%; in [5] it was 2.54%; in assay [6] it was 1.3%. Moreover, the inhibition in [7] is 3.58%; in [8], 0.26%; in [9], 1.04%; in assay [10], -0.77%.

For the compound `COc1ccc(Nc2ncc(-c3ccccc3)o2)cc1OC`, the inhibition in [1] stood at 14.5%; in assay [2], 18.2%; in assay [3], 61.5%; in assay [4], 1.32%; in assay [5], 11.5%; in assay [6], 0.9%. In addition, the inhibition was found to be 12.8% in [7], 0.37% in assay [8], 1.51% in assay [9] and 1.79% in assay [10].

Take `O=C(O[C@H]1CN[C@H](C#Cc2cc3ncnc(Nc4ccc5c(ccn5Cc5cc(F)ccc5F)c4)c3s2)C1)N1CCOCC1`: the inhibition in [1] was determined as 3.87%; in assay [2], 1.19%; in assay [3], 1.94%; in assay [4], 1.2%; in assay [5], 0.38%; in assay [6], 1.23%. For the same compound, the inhibition in [7] worked out at 0.73%; in assay [8] it was 0.69%; in assay [9], 2.19%; in assay [10], 2.78%.

For `COc1c(C(N)=O)cc(-c2ccc(Cl)cc2)cc1-c1ccc(S(N)(=O)=O)cc1`, the inhibition in [1] was 3.24%; in assay [2], 0.82%; in assay [3] it was 1.1%; in assay [4], 3.28%; in [5] it was -0.57%; in assay [6], -0.02%. Further, the inhibition was 1.59% in [7], 0.45% in assay [8], 3.09% in assay [9] and 3.01% in assay [10].

`CCN1CCC(C(=O)Nc2n[nH]c3nnc(-c4cccc(F)c4F)cc23)CC1`: the inhibition is 3.06% in [1]; 3.72% in assay [2]; 5.44% in assay [3]; -0.16% in assay [4]; 1.41% in assay [5]; 1.7% in assay [6]. The inhibition in assay [7] was 3.77%; in assay [8], 0.68%; in [9] it was 0.83%; in [10], -1.94%.
